Source: PubChem BioAssay AID1159580 (chemical genetic matrix, 2015)
Where “and” joins values, the source holds several entries; their conditions need not be identical. Identical values can stand only once. Hit rate of the full screen: of about 5,500 compounds, about 2,000 (36%) were called active. Another 18% or so got no clear call; they are omitted. No stated cut-off is given here; in the data, active means normalized growth mostly below about 0.91 (no sharp cut-off); inconclusive means no clear call, values can overlap the other calls; inactive means mostly above about 0.92. The list shows a part of the results.

Experiment: chemical genetic growth profiling, strain panel (AID 1159580);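 further: tested at 20 µM; growth read once vehicle control cultures reached saturation at 30 °C; 1 = growth at the plate median or of vehicle wells; lower values mean less growth of the strain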
Conditions: S. cerevisiae deletion strains, growth OD

Measured: normalized growth

COc1ccc2[nH]cc(CCN)c2c1
inactive: locus YAL013W, strain DEP1, active compounds read low 0.982 | locus YAL021C, strain ccr4, active compounds read low 1.04 | locus YAL026C, strain drs2, active compounds read low 0.987 | locus YAL030W, strain snc1, active compounds read low 0.995 | locus YAL040C, strain CLN3, active compounds read low 0.967 | locus YBL061C, strain skt5, active compounds read low 0.989 | locus YBR009C, strain hhf1, active compounds read low 1.02 | locus YBR021W, strain FUR4, active compounds read low 0.985 | locus YBR023C, strain chs3, active compounds read low 1 | locus YBR171W, strain sec66, active compounds read low 0.993 | locus YBR229C, strain ROT2, active compounds read low 0.95 | locus YBR231C, strain swc5, active compounds read low 0.986 | locus YBR279W, strain paf1, active compounds read low 0.995 | locus YCL011C, strain gbp2, active compounds read low 1.01 | locus YCL016C, strain dcc1, active compounds read low 1.02 | locus YCL029C, strain bik1, active compounds read low 0.998 | locus YCL061C, strain MRC1 (second series), active compounds read low 1 | locus YCL061C, strain MRC1, active compounds read low 0.998 | locus YCL069W, strain vba3, active compounds read low 0.992 | locus YCR088W, strain abp1, active compounds read low 0.99 | locus YDL005C, strain med2, active compounds read low 1.02 | locus YDL035C, strain GPR1, active compounds read low 0.985 | locus YDL040C, strain nat1, active compounds read low 0.991 | locus YDL074C, strain BRE1, active compounds read low 0.999 | locus YDL101C, strain DUN1, active compounds read low 0.989 | locus YDL134C, strain PPH21, active compounds read low 0.973 | locus YDL185W, strain tfp1, active compounds read low 0.97 | locus YDL192W, strain arf1, active compounds read low 0.989 | locus YDR001C, strain nth1, active compounds read low 0.989 | locus YDR069C, strain doa4, active compounds read low 0.971 | locus YDR101C, strain arx1, active compounds read low 0.998 | locus YDR137W, strain rgp1, active compounds read low 1.01 | locus YDR150W, strain NUM1, active compounds read low 0.963 and 0.992 | locus YDR159W, strain sac3, active compounds read low 0.933 | locus YDR162C, strain NBP2, active compounds read low 0.945 | locus YDR195W, strain ref2 0.951 | locus YDR297W, strain sur2, active compounds read low 0.989 | locus YDR318W, strain mcm21, active compounds read low 0.995 | locus YDR334W, strain swr1, active compounds read low 0.982 | locus YDR335W, strain msn5, active compounds read low 0.995 | locus YDR363W, strain ESC2, active compounds read low 0.978 | locus YDR388W, active compounds read low 0.986 | locus YDR392W, strain spt3, active compounds read low 0.951 | locus YDR502C, strain sam2, active compounds read low 0.995 | locus YEL003W, strain gim4, active compounds read low 0.986 | locus YEL037C, strain rad23, active compounds read low 0.988 | locus YEL061C, strain CIN8 (second series), active compounds read low 0.989 | locus YEL061C, strain CIN8, active compounds read low 0.977 | locus YER002W, strain NOP16, active compounds read low 1.01 | locus YER015W, strain faa2, active compounds read low 1 | locus YER016W, strain bim1, active compounds read low 0.991 | locus YER110C, active compounds read low 0.964 | locus YER111C, strain swi4, active compounds read low 1 | locus YER155C, strain BEM2 (second series), active compounds read low 0.978 | locus YER155C, strain BEM2, active compounds read low 0.993 | locus YER167W, strain BCK2, active compounds read low 0.987 | locus YFR010W, strain ubp6, active compounds read low 0.979 | locus YGL078C, strain dbp3, active compounds read low 0.984 | locus YGL086W, strain mad1, active compounds read low 0.966 | locus YGL167C, strain pmr1, active compounds read low 0.994 | locus YGL173C, strain kem1, active compounds read low 0.997 | locus YGL227W, strain vid30, active compounds read low 0.983 | locus YGL240W, strain doc1, active compounds read low 0.986 | locus YGL248W, strain PDE1, active compounds read low 0.981 | locus YGL253W, strain hxk2, active compounds read low 0.974 | locus YGR078C, strain PAC10, active compounds read low 0.999 | locus YGR135W, strain pre9, active compounds read low 0.989 | locus YGR229C, strain SMI1, active compounds read low 1.02 | locus YGR252W, strain gcn5, active compounds read low 0.843 | locus YHR013C, strain ard1, active compounds read low 0.973 | locus YHR027C, strain rpn1, active compounds read low 1 | locus YHR030C, strain SLT2, active compounds read low 0.985 | locus YHR079C, strain IRE1 (second series), active compounds read low 0.992 | locus YHR094C, strain hxt1, active compounds read low 0.984 | locus YHR129C, strain ARP1, active compounds read low 0.996 | locus YHR142W, strain chs7, active compounds read low 1 | locus YHR200W, strain rpn10, active compounds read low 0.991 | locus YIL066C, strain RNR3, active compounds read low 0.99 | locus YIL073C, strain SPO22, active compounds read low 0.938 | locus YIL125W, strain kgd1, active compounds read low 0.975 | locus YIR030C, strain dcg1, active compounds read low 0.976 | locus YJL092W, strain hpr5, active compounds read low 0.999 | locus YJL095W, strain BCK1 (second series), active compounds read low 0.992 | locus YJL095W, strain BCK1, active compounds read low 1.04 | locus YJL115W, strain asf1, active compounds read low 0.99 | locus YJL129C, strain trk1, active compounds read low 0.995 | locus YJL134W, strain LCB3, active compounds read low 0.988 | locus YJL154C, strain vps35, active compounds read low 0.981 | locus YJL164C, strain tpk1, active compounds read low 1.02 | locus YJL166W, strain qcr8, active compounds read low 1.01 | locus YJL168C, strain set2, active compounds read low 0.999 | locus YJL187C, strain SWE1 (second series), active compounds read low 0.993 | locus YJL187C, strain SWE1, active compounds read low 1.01
